The test system of the experiment is Trichoderma virens ATCC 9645. Nature of the experiment: growth yield (OD600) with compound + IPBC relative to untreated control; higher = less growth inhibition. Conditions: compound concentration: 100 uM, IPBC concentration: 200 ng/ml. In outline:
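A biocide at 200 ng ml^−1 was co-applied to some wells, and library compounds were present in all test wells at 100 μM final. The wells held 100 μl of Trichoderma virens ATCC 9645 spores at 15,000 spores ml^−1 in potato dextrose broth, grown at 30 °C in 96-well plates, with OD600 read at 40 h and 72 h. Results are relative growth against the control without either agent, averaged across duplicate screens.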

The results in this text go back to the supplement of paper PMC8007513.

Where a name gives a salt, the structure may show the parent alone. ± gives the standard error. Among all 1,300 compounds or so, about 130 (10%) showed an effect of 50% or more. The sample as a whole holds a higher share of strong results than the screen did.

As to `C/C(=C\C(=O)OCCCCCCCCC(=O)O)C[C@@H]1OC[C@H](C[C@@H]2O[C@H]2[C@@H](C)[C@H](C)O)[C@@H](O)[C@H]1O` [Mupirocin] + CCCCNC(=O)OCC#CI [3-iodo-2-propynyl butylcarbamate (IPBC)], the growth yield (40 h) is 6.51 ± 1.4% and the growth yield (72 h) was 43.4 ± 5.7%.
For `O=C1CCc2ccc(OCCCCN3CCN(c4cccc(Cl)c4Cl)CC3)cc2N1` [Aripiprazole] + CCCCNC(=O)OCC#CI [3-iodo-2-propynyl butylcarbamate (IPBC)], in that order: 81.8 ± 2.1% and 94.2 ± 1.5%.
For `NS(=O)(=O)c1cc(C(=O)O)cc(N2CCCC2)c1Oc1ccccc1` [Piretanide] + CCCCNC(=O)OCC#CI [3-iodo-2-propynyl butylcarbamate (IPBC)], in that order: 98.3 ± 13% and 101 ± 6.5%.
For `CC(=O)Oc1ccc(C(c2ccc(OC(C)=O)cc2)c2ccccn2)cc1` [Bisacodyl] + CCCCNC(=O)OCC#CI [3-iodo-2-propynyl butylcarbamate (IPBC)], in that order: 76.2 ± 2.2% and 86.8 ± 2.1%.
As to `CC[C@H]1OC(=O)[C@H](C)[C@@H](O[C@H]2C[C@@](C)(OC)[C@@H](O)[C@H](C)O2)[C@H](C)[C@@H](O[C@@H]2O[C@H](C)C[C@H](N(C)C)[C@H]2O)[C@](C)(O)C[C@@H](C)[C@@H]2N[C@@H](COCCOC)O[C@H]([C@H]2C)[C@]1(C)O` [Dirithromycin] + CCCCNC(=O)OCC#CI [3-iodo-2-propynyl butylcarbamate (IPBC)], the growth yield runs as follows: (40 h) 89 ± 9.5%; (72 h) 94.9 ± 6.4%.
For `N=C(N)NS(=O)(=O)c1ccc(N)cc1` [Sulfaguanidine] + CCCCNC(=O)OCC#CI [3-iodo-2-propynyl butylcarbamate (IPBC)], in that order: 89.6 ± 2.5% and 92.4 ± 2.6%.
For `Cc1cccc(C)c1OCC(=O)N[C@@H](Cc1ccccc1)[C@@H](O)C[C@H](Cc1ccccc1)NC(=O)[C@H](C(C)C)N1CCCNC1=O` [Lopinavir] + CCCCNC(=O)OCC#CI [3-iodo-2-propynyl butylcarbamate (IPBC)], in that order: 108 ± 5.4% and 111 ± 5.1%.
Take `O=C(NCC(O)CO)c1c(I)c(C(=O)NCC(O)CO)c(I)c(N(CCO)C(=O)CO)c1I` (centres undefined) [Ioversol] + CCCCNC(=O)OCC#CI [3-iodo-2-propynyl butylcarbamate (IPBC)]: the growth yield turned out to be 103 ± 18% (40 h) and 98 ± 13% (72 h).
For `C#C[C@]1(O)CC[C@H]2[C@@H]3CCC4=CC(=O)CC[C@@H]4[C@H]3CC[C@@]21C` [Norethindrone] + CCCCNC(=O)OCC#CI [3-iodo-2-propynyl butylcarbamate (IPBC)], in that order: 55.1 ± 1.4% and 83.06 ± 0.63%.
For `OCCN(CCO)c1nc(N2CCCCC2)c2nc(N(CCO)CCO)nc(N3CCCCC3)c2n1` [Dipyridamole] + CCCCNC(=O)OCC#CI [3-iodo-2-propynyl butylcarbamate (IPBC)], in that order: 44.5 ± 1.6% and 57.37 ± 0.52%.
For `CN[C@H](CC(C)C)C(=O)N[C@H]1C(=O)N[C@@H](CC(N)=O)C(=O)N[C@H]2C(=O)N[C@H]3C(=O)N[C@H](C(=O)N[C@H](C(=O)O)c4cc(O)cc(O)c4-c4cc3ccc4O)[C@H](O)c3ccc(c(Cl)c3)Oc3cc2cc(c3O[C@@H]2O[C@H](CO)[C@@H](O)[C@H](O)[C@H]2O[C@H]2C[C@](C)(N)[C@H](O)[C@H](C)O2)Oc2ccc(cc2Cl)[C@H]1O` [Vancomycin hydrochloride] + CCCCNC(=O)OCC#CI [3-iodo-2-propynyl butylcarbamate (IPBC)], in that order: 84.2 ± 0.95% and 98.27 ± 0.52%.
As to `Cc1cccc(N(C)C(=S)Oc2ccc3ccccc3c2)c1` [Tolnaftate] + CCCCNC(=O)OCC#CI [3-iodo-2-propynyl butylcarbamate (IPBC)], the growth yield is 0% (40 h) and 35.9 ± 0.84% (72 h).
For the compound `CC(C)(C)C(=O)OCOC(=O)[C@@H]1N2C(=O)[C@@H](NC(=O)[C@H](N)c3ccccc3)[C@H]2SC1(C)C` [Pivampicillin] + CCCCNC(=O)OCC#CI [3-iodo-2-propynyl butylcarbamate (IPBC)], the growth yield is, setting by setting: (40 h) 125 ± 1.3%; (72 h) 119.9 ± 0.73%.
For `CCCCCOC(=O)Nc1nc(=O)n([C@@H]2O[C@H](C)[C@@H](O)[C@H]2O)cc1F` [Capecitabine] + CCCCNC(=O)OCC#CI [3-iodo-2-propynyl butylcarbamate (IPBC)], in that order: 99.28 ± 0.48% and 98.58 ± 0.84%.
For `CN(C)/N=N/c1[nH]cnc1C(N)=O` [Dacarbazine] + CCCCNC(=O)OCC#CI [3-iodo-2-propynyl butylcarbamate (IPBC)], in that order: 86.25 ± 0.48% and 93.03 ± 0.52%.
For `O=C([O-])c1ccccc1-c1c2cc(Br)c(=O)cc-2oc2[c]([Hg+])c([O-])c(Br)cc12.[Na+].[Na+].[OH-]` [Merbromin] + CCCCNC(=O)OCC#CI [3-iodo-2-propynyl butylcarbamate (IPBC)], in that order: 5.4 ± 0.64% and 3.99 ± 0.21%.
As for `COc1ccc([C@@H]2CC(=O)c3c(O)cc(O[C@@H]4O[C@H](CO[C@@H]5O[C@@H](C)[C@H](O)[C@@H](O)[C@H]5O)[C@@H](O)[C@H](O)[C@H]4O)cc3O2)cc1O` [Hesperidin] + CCCCNC(=O)OCC#CI [3-iodo-2-propynyl butylcarbamate (IPBC)], the growth yield runs as follows: (40 h) 86.41 ± 0.64%; (72 h) 92.6 ± 2.2%.
For the compound `C[C@@H](O[C@H]1OCCN(Cc2n[nH]c(=O)[nH]2)[C@H]1c1ccc(F)cc1)c1cc(C(F)(F)F)cc(C(F)(F)F)c1` [Aprepitant] + CCCCNC(=O)OCC#CI [3-iodo-2-propynyl butylcarbamate (IPBC)], the growth yield (40 h) turned out to be 113 ± 12% and the growth yield (72 h) was 104 ± 8.8%.
For `CNCCc1ccccn1` [Betahistine mesylate] + CCCCNC(=O)OCC#CI [3-iodo-2-propynyl butylcarbamate (IPBC)], the growth yield runs as follows: (40 h) 88 ± 8.3%; (72 h) 92 ± 5.6%.
For `O=C(NCNC(=O)NC1C(=O)NC(=O)N1CO)NC1C(=O)NC(=O)N1CO` (centres undefined) [Imidurea] + CCCCNC(=O)OCC#CI [3-iodo-2-propynyl butylcarbamate (IPBC)], in that order: 89 ± 7% and 92.5 ± 5.5%.
For `CCCc1cc(=O)[nH]c(=S)[nH]1` [Propylthiouracil] + CCCCNC(=O)OCC#CI [3-iodo-2-propynyl butylcarbamate (IPBC)], in that order: 90.1 ± 11% and 93 ± 6.4%.
For `CCCCCCNC(=O)n1cc(F)c(=O)[nH]c1=O` [Carmofur] + CCCCNC(=O)OCC#CI [3-iodo-2-propynyl butylcarbamate (IPBC)], in that order: 21.9 ± 0.95% and 31.4 ± 0.32%.
